# Screens from PubChem BioAssay.
# Hits are enriched below; roughly 2.9% of the tested compounds scored in any of these assays.
# ATXN2 expr inh: reduces ATXN2 reporter expression in HEK-293 cells; Potency, µM (highest dose often 57 µM), for the others: at the top dose activity change, negative = inhibition, usual class: inhibitors; AID 1745845; 360,000 compounds, 0.72% hits; HEK-293 ATXN2-luciferase reporter, luminescence, 24 h; note: % is set by controls: 0 for no effect and ±100 for the full control effect; nearly all actives have a fitted effect of over 55% in size
#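 ATXN2-luciferase reporter cells (luciferase flanked by upstream and downstream ATXN2 gene portions) were treated 24 h at 37 °C with compounds at up to 57 uM. SteadyGlo luminescence gave expression; GF-AFC fluorescence gave viability.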
# Nrf2 block: inhibitors of Nrf2 signaling; A549 ARE-Fluc reporter, luciferase luminescence, 18-24 h; Potency, µM (highest dose often 46 µM), inactives show at the highest dose activity change, negative = inhibition, usual class: inhibitors; 360,000 compounds, 2.1% hits; AID 504444; note: % is set by controls: 0 for no effect and ±100 for the full control effect; nearly all actives have a fitted effect of over 60% in size
#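 Concentration-response testing used A549 ARE_Fluc cells at 5000 cells/well. Following an 18-24 h compound incubation, viability was read by fluorescence (Ex 405/Em 525) and luciferase output by luminescence.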
# S2 tox: cell viability loss in ATXN counter-screen; S2 cells (HEK-293 line with an ATXN2-luciferase reporter) viability, CellTiter-Fluor protease fluorescence, 24 h; Potency, µM (highest dose often 56.7 µM), usual class: cytotoxic; 400,000 compounds, 0.49% hits; note: nearly all actives have a fitted effect of over 40% in size
# A549 viability: counter-screen for Nrf2 inhibitors: cytotoxicity in A549 cells | Potency, µM (highest dose often 46 µM), without a hit: top-dose activity change, negative = cytotoxicity, actives largely listed as inhibitors | 390,000 compounds, 0.16% hits | AID 504648 | A549 ARE-Fluc cells, CellTiter-Fluor viability, 18-24 h; note: % is set by controls: 0 for no effect and ±100 for the full control effect
#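 A549 ARE_Fluc cells in 5% FBS OPTI-MEM were exposed to compounds in concentration-response for 18-24 h at 37 deg C. Viability was read by CellTiter-Fluor fluorescence (Ex 405/Em 525) after 30 min, before the luciferase read.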
# Nrf2 ARE act: activators of Nrf2 (ARE) signaling. AREc32 ARE-luciferase reporter (MCF7-derived line), luminescence, 24 h. 410,000 compounds, 0.31% hits. Potency, µM (top dose mostly 46.1 µM), without a hit: top-dose activation, most hits filed as activators; note: % of control where 0% means no effect; nearly all actives have a fitted effect of over 65% in size
#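 AREc32 cells carrying an ARE-driven firefly luciferase, 1000 cells/well in OPTI-MEM with 5% FBS, dosed after overnight attachment and incubated 24 hr at 37 deg C. Steady-Glo luminescence read after 30 min at RT.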
# The depositor's hits bear a star; i = inactive; u = inconclusive; x = no result given; [ ] = another dose, or the depositor's remark. Calls come from the whole dose curve; as a rule, active = well fitted curve in the direction sought with a large enough effect; inconclusive = small, poorly fitted or top-dose-only effect, or another doubt; inactive = no such curve, though single readings can be large; an effect the other way counts as inactive or inconclusive. Potency is the fitted concentration of half-maximal effect.
SMILES,ATXN2 expr inh,Nrf2 block,S2 tox,A549 viability,Nrf2 ARE act
CC(=O)NCCCc1ccc(C(=O)COC(=O)CNC(=O)c2ccc3ccccc3c2)cc1,x,11.0%,x,0.1%,x
CCC1(c2ccccc2)SC(N)=NC1=O (stereo unspecified),-9.3%,0.4%,i,0.6%,0.3%
CC(C)Oc1ccc(C(=O)Nc2ccc(NC(=O)c3ccco3)c(Cl)c2)cc1,4.6%,u,i,-7.8%,0.6%
CCN(CC)C(=O)c1oc2ccc(S(=O)(=O)N3CCCCCC3)cc2c1C,-0.8%,u,i,-4.9%,2.4%
Cc1ccc(NC(=O)CSc2nc(-c3cccs3)cc(C(F)(F)F)n2)cc1C,-2.3%,8.6%,i,-1.5%,0.5%
CCCCCCCCOC(=O)C1=C(C)Nc2nnnn2C1c1cccs1 (stereo unspecified),u,u,u,-11.8%,-1.9%
Cc1cc(Cl)ccc1NC(=O)c1cccc(NC(=O)N2CCSc3ncccc32)c1,x,u,x,-0.7%,-0.2%
COc1cccc(/C=N/NC(=O)Cn2nc(C)c([N+](=O)[O-])c2C)c1O,15.8µM*,-6.5%,u,-0.9%,-0.3%
CCn1c(/C=C/Nc2ccccc2)[n+](CC)c2ccc(Cl)cc21,-13.1%,8.1%,u,-1.1%,0.2%
COc1ccc(CCNC(=O)c2nn(C)c3c2CS(=O)(=O)c2ccccc2-3)c(OC)c1,-28.1%,23.1µM*,i,-13.2%,-1.1%
Cc1cccc(N2CCN(C(=O)CSCc3ccc(F)cc3)CC2)c1C,x,x,x,-0.8%,0.4%
O=C1c2cccc3c([N+](=O)[O-])ccc(c23)C(=O)N1c1ccc(Cl)cn1,u,-3.8%,x,20.8%,2.1%
Cc1ccc(-c2ccc(S(=O)(=O)Nc3cccnc3)cc2)cc1,-21.5%,11.6µM*,x,0.1%,3.0%
COC1(OC)C=CC(=O)C=C1NC(=O)c1ccccc1OC(C)=O,17.8µM*,-28.8%,14.1µM*,-1.8%,u
Cc1cc(-c2ccccc2)nc2[n+]1CCN2C,-4.6%,5.17µM*,i,-14.6%,0.2%
Cc1ccc(-c2nn3c(C)nnc3s2)cc1NC(=O)c1ccc(Br)o1,-4.8%,u,u,-14.2%,4.6%
CN1CCc2ccc3c4c2[C@]1(C)Cc1cccc(c1-4)OCO3,x,-0.6%,x,-13.5%,x
CCCCc1c(-c2ccccc2OC)ncn1CCc1cccc(F)c1,u,x,u,x,-0.5%
COc1ccc(C2=Nc3ccccc3OC2)cc1,40.8%,u,u,-4.7%,11.2µM*
COc1ccc(/C=C2\SC(=S)N(CCC(=O)NCCCN3CCOCC3)C2=O)cc1,32.4%,u,u,11.6µM*,11.7%
COc1cc(/C=C/c2sc3ccccc3[n+]2CCCS(=O)(=O)[O-])ccc1O,19.5%,u,x,11.6µM*,0.3%
O=C1CCCN2N=C(SCC(=O)Nc3cccc(C(F)(F)F)c3)SC2=N1,u,16.4µM*,i,-0.2%,6.2%
CCC1(C2CCN(Cc3cccc(Cl)c3)CC2)NC(=O)N(CC2COc3ccccc3O2)C1=O (stereo unspecified),x,x,i,x,x
Cc1ccc2nc(SCC(=O)N3CCOCC3)[nH]c2c1,4.6%,u,i,-1.1%,0.1%
CCNc1nc(NC(C)C)nc(N(C#N)CCOc2ccc(Cl)cc2Cl)n1,-3.3%,9.2µM*,i,x,3.8%
SMILES,ATXN2 expr inh,Nrf2 block,S2 tox,A549 viability,Nrf2 ARE act
O=C1C(=O)c2cccnc2-c2ncccc21,0.501µM*,x,0.398µM*,x,-2.9%
COc1cccc(C2c3c(ncn(-c4ccccn4)c3=N)Oc3ccc4ccccc4c32)c1 (stereo unspecified),x,u,x,-5.6%,x
Cc1ccc(C)c(S(=O)(=O)Nc2cc(SCC(=O)O)c(O)c3ccccc23)c1,u,-10.6%,28.2µM*,-4.4%,0.2%
C[C@@H](c1ccccc1)N1C[C@H](COCc2ccccc2)Oc2cc(N3CC[C@H](N(C)C)C3)ccc2S1(=O)=O,u,x,15.8µM*,x,7.4%
COc1ccc(OCCN2CCN(C(=O)c3ccc(OC)cc3)CC2)cc1,-24.9%,10.3µM*,i,-13.3%,-0.3%
CCC(C)N(C(=O)CSc1nc(-c2cccs2)nc2ccccc12)C1CCS(=O)(=O)C1 (stereo unspecified),13.2%,8.2µM*,i,u,2.4%
CCCCCc1c(-c2ccccc2OC)ncn1CCc1ccccc1OC,-35.3%,x,x,x,-3.2%
Cc1cccc(N=Nc2ccc(O)c3ncccc23)c1,-27.9%,u,10µM*,-27.3%,u
C=CCSC1=N/C(=C\c2sccc2C)C(=O)S1,0.0%,2.3%,i,-12.8%,4.1%
O=C1NC(=O)C(Cc2ccccc2F)(C2CCN(Cc3cccn3-c3cccnc3)CC2)N1 (stereo unspecified),x,x,i,x,x
COc1ccc(-c2ccc3oc(-c4ccc(OC)cc4)c(-c4ccc(OC)cc4)c3c2)cc1,-9.9%,-1.0%,i,-0.7%,-1.4%
CCOc1ccc(S(=O)(=O)N2CCN(Cc3nc4ccc(C)cc4o3)CC2)cc1,-23.5%,x,i,0.3%,0.3%
CCSc1nnc(NC(=O)CSc2nc3c(c(=O)n2CC)SC(C)C3)s1 (stereo unspecified),-18.9%,18.4µM*,u,-13.7%,-0.3%
Cc1nc([N+](=O)[O-])c(Br)n1CC(=O)c1ccc(F)cc1,-12.9%,-29.6%,i,-14.6%,30.1%
O=C(CCC1N=C2c3ccccc3N=C(SCc3ccc(Cl)cc3)N2C1=O)NCc1cccs1 (stereo unspecified),x,x,x,-28.0%,0.0%
O=C(c1cnsn1)N1CCOc2ccc(CN3CCOCC3)cc2C1,x,x,i,x,x
Nc1nc(=O)n(C2OC(CO)C(O)C2O)cc1F (stereo unspecified),u,x,u,x,0.6%
Cc1ccc2nc(SCC3CCCCO3)[nH]c2c1 (stereo unspecified),11.2µM*,u,i,7.7%,-1.4%
Cc1ccccc1NS(=O)(=O)c1ccc(N2CCCC2=O)cc1,-18.3%,u,i,-19.0%,0.1%
COC(=O)c1cc2sc(C)cc2n1Cc1ccc(Br)cc1F,x,5.9%,x,0.1%,4.2%
O=S(=O)(c1ccc(Cl)cc1)c1snnc1-c1ccccc1,20µM*,-21.5%,25.1µM*,u,u
Cc1ccc(S(=O)(=O)Nc2cccnc2)cc1C,-18.2%,-0.3%,u,-3.7%,-0.2%
Cc1ccc(CN2c3ccccc3S(=O)(=O)c3ccccc32)cc1,-16.1%,-0.5%,i,5.4%,5.2%
